Assay results taken from PubChem BioAssay (NCI).
The panel holds about 79,000 compounds, 15% with a hit somewhere; the sample as a whole holds those more often. Rule as the data show it: active = growth inhibition above about 70%; inactive = the rest.

Experiments:
[1] = NCI Yeast Anticancer Drug Screen. Data for the rad50 strain (AID 155);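 also: 0% = growth of vehicle-only cultures of the same strain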; details: S. cerevisiae rad50 strain growth inhibition; at 50.0 µM; active compounds read high
In short: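 Growth of the mutant yeast was measured after compound exposure and referenced to vehicle-treated cultures.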

[2] = NCI Yeast Anticancer Drug Screen. Data for the mec2-1 strain (AID 157); details: S. cerevisiae mec2-1 strain, at 50.0 µM, active compounds read high
In short: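 mec2-1 yeast strain, carrying an alteration in DNA damage repair or cell cycle control, was exposed to compounds; growth inhibition was measured relative to vehicle-treated controls.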

[3] = NCI Yeast Anticancer Drug Screen. Data for the sgs1 mgt1 strain (AID 161);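 also: 0% = growth of cultures given vehicle only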; details: S. cerevisiae sgs1 mgt1 strain, at 50.0 µM, active compounds read high
In short: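 Percent growth inhibition was derived by comparing compound-exposed mutant yeast with vehicle-exposed cultures. The strain carries alterations in DNA damage repair.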

[4] = NCI Yeast Anticancer Drug Screen. Data for the cln2 rad14 strain (AID 165);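 also: 0% = growth equal to vehicle treated cultures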; details: S. cerevisiae cln2 rad14 strain, at 50.0 µM, active compounds read high
In short: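 Yeast carrying cln2 and rad14 alterations (cell cycle control and DNA damage repair) were exposed to compounds. Growth inhibition was measured against vehicle-treated controls.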

[5] = NCI Yeast Anticancer Drug Screen. Data for the bub3 strain (AID 167); details: S. cerevisiae bub3 mutant strain, at 50.0 µM, active compounds read high
In short: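 Whole-cell yeast assay. The mutant strain was incubated with compounds, and growth inhibition was determined by comparison with vehicle-treated cells.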

[6] = NCI Yeast Anticancer Drug Screen. Data for the mlh1 rad18 strain (AID 175); details: S. cerevisiae mlh1 rad18 strain growth inhibition; at 50.0 µM; active compounds read high
In short: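 Growth inhibition of the yeast strain was measured after compound exposure and expressed relative to vehicle-treated controls. The strain carries defined defects in DNA damage repair.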

Measured: growth inhibition

CC[N+](CC)(CC)CC(=O)c1ccc(Br)cc1
inactive: [1] 18.7% | [2] 12.7% | [3] 13.1% | [4] -0.35% | [5] 25% | [6] 8.2%

CCCCCCC/C=C\C=O
inactive: [1] 7.2% | [2] 16.9% | [3] 7.95% | [4] -1.25% | [5] 1% | [6] 3.7%

NC(CO)C(O)C(O)C(O)CO (stereo unspecified)
inactive: [1] 6.8% | [2] 4.5% | [3] 3.35% | [4] 6.7% | [5] 2.35% | [6] -0.45%

CCN(CC)c1ccc2cc(-c3nc4ccccc4[nH]3)c(=O)oc2c1
inactive: [1] 2% | [2] -5.3% | [3] 12.5% | [4] 3.15% | [5] 11.1% | [6] 2.55%

CCOC(=O)/C=C\SCCC(=O)O
inactive: [1] 10.1% | [2] 11.1% | [3] 15.8% | [4] 25.9% | [5] 27.1% | [6] 41.9%

Oc1cccc(C=NCCN=Cc2cccc(O)c2O)c1O.[Fe]
inactive: [1] -9.35% | [2] -5.7% | [3] 4.65% | [4] -39.7% | [5] 13.2% | [6] 1.15%

CCCCC(=O)N[C@H]1C[C@H]2CC[C@@]1(C)C2(C)C
inactive: [1] -23.2% | [2] 7.5% | [3] -16.6% | [4] -4.05% | [5] 10.9% | [6] -11.8%

O=C(Nc1cccc2ccccc12)OCCBr
inactive: [1] 6.85% | [2] -9.95% | [3] 3.25% | [4] 7% | [5] -10.2% | [6] -7.4%

Oc1cc(O)c(Cl)cc1Cl
inactive: [1] 15.4% | [2] -4.25% | [3] -22.8% | [4] -2.95% | [5] -12.3% | [6] 23.3%

Nc1ccc(N(C(=O)c2ccccc2)C(=O)c2ccccc2)c(-c2ccccc2)c1
inactive: [1] 19.9% | [2] 8.95% | [3] 6.15% | [4] 3.35% | [5] 11.1% | [6] 22.9%

Cc1ccccc1CCOC(=O)c1cc([N+](=O)[O-])cc([N+](=O)[O-])c1
inactive: [1] -19% | [2] 2.2% | [3] -10.9% | [4] 4.1% | [5] 5.45% | [6] -16.4%

O=C(CCc1nnc2s/c(=C\c3ccccc3Cl)c(=O)n12)Nc1cc(Cl)ccc1Cl
inactive: [1] 2.9% | [2] -14.7% | [3] -36.8% | [4] -21.8% | [5] -4.8% | [6] -15.1%

CS(=O)(=O)c1cc(=O)[nH]c(=O)[nH]1
inactive: [1] 0.55% | [2] 1.45% | [3] 18.2% | [4] 25.6% | [5] -0.9% | [6] 7.45%

CCCc1cc(=O)oc2c3c(cc(OC(C)C)c12)O[C@H](C)[C@H](C)[C@@H]3O
inactive: [1] 3.55% | [2] 0.15% | [3] -10.8% | [4] -1.45% | [5] -7.6% | [6] 18.8%

COc1ccc(C2CC(c3cc(C)ccc3O)=NC(N)=N2)cc1 (stereo unspecified)
inactive: [1] 19.6% | [2] 12.8% | [3] 15.8% | [4] 13.2% | [5] 13.4% | [6] 23.4%

c1ccc(CCC2OCC(c3ccccc3)O2)cc1 (stereo unspecified)
inactive: [1] -21.9% | [2] 18.6% | [3] -3.2% | [4] -35.9% | [5] 58.8% | [6] -2.05%

CCC(=N)C(c1ccccc1)(c1ccccc1)C(C)CN(C)C (stereo unspecified)
inactive: [1] 23.6% | [2] -7.3% | [3] -2.4% | [4] -4.75% | [5] -9.15% | [6] 13.7%

OC1CCCSC1 (stereo unspecified)
inactive: [1] 18.1% | [2] -15.9% | [3] 12.8% | [4] 4.75% | [5] 16.6% | [6] 27.9%

C=C1CN=C(Nc2ccc(F)cc2F)S1
inactive: [1] -0.15% | [2] 7.3% | [3] -14.6% | [4] 8.15% | [5] 1.75% | [6] 2.65%

O=S(=O)(c1ccc(I)cc1)c1ccc(I)cc1
inactive: [1] 22.6% | [2] 0.1% | [3] -9.15% | [4] 5.2% | [5] 5.35% | [6] 3.7%

O=C1CC2(CCCc3sccc32)C(=O)N1 (stereo unspecified)
inactive: [1] -11.2% | [2] -1.65% | [3] 1.55% | [4] -21.1% | [5] -5.6% | [6] -14.1%

CCN1C(=O)N(C)C(O)c2c1nc1ccccn1c2=O (stereo unspecified)
inactive: [1] -14.1% | [2] -8.35% | [3] -33.4% | [4] 3.65% | [5] -15.7% | [6] -19.6%

FC1C2=C(SC1(F)F)C1CCC2C1 (stereo unspecified)
inactive: [1] 4.9% | [2] -2.2% | [3] 28.1% | [4] 17.9% | [5] -4.05% | [6] 12.9%

CCC(=O)C(=O)c1ccccc1
inactive: [1] -12.9% | [2] -6.5% | [3] -0.4% | [4] -2.35% | [5] -1.05% | [6] 3.2%

Cc1cn(C2CC(O)C(CO)O2)c(=O)nc1NC1CC1 (stereo unspecified)
inactive: [1] -7% | [2] 3.45% | [3] -1% | [4] -13% | [5] 0.6% | [6] 3.15%

N#CCOS(=O)(=O)O
inactive: [1] -0.6% | [2] 0.45% | [3] -1.4% | [4] -6.7% | [5] -3.25% | [6] -1%

CCOC(=O)C1=C(SC)SC(C(=O)OCC)C2C=C(C)C=CN12 (stereo unspecified)
inactive: [1] -5.2% | [2] -19.4% | [3] -10.7% | [4] 5.05% | [5] -32.9% | [6] 3.75%

O=C(O)c1ccccc1C(=O)c1ccccn1
inactive: [1] -4% | [2] -31.8% | [3] -5.9% | [4] 10.6% | [5] -17.2% | [6] -15.2%

CCCOCC(O)CNCCNCC(O)COCCC (stereo unspecified)
inactive: [1] 4.1% | [2] -2.7% | [3] 8.15% | [4] -34.5% | [5] -3.65% | [6] 7.3%

O=C(O)C(O)C(O)C(O)C(O)C(=O)O.[NH-]C1CCCCC1[NH-].[Pt+2] (stereo unspecified)
inactive: [1] 8.15% | [2] -3.25% | [3] -1.55% | [4] 12.9% | [5] 8.25% | [6] 6.75%

COc1ccc(Cl)cc1NC(=O)Oc1ccc2ccccc2c1
inactive: [1] -5.8% | [2] 29.2% | [3] 12.2% | [4] -12.7% | [5] 27.3% | [6] 38.2%

O=C(c1ccccc1)C(N=Nc1ccccc1)(c1ccccc1)c1ccccc1
inactive: [1] 4.15% | [2] -6% | [3] -1.8% | [4] -7.05% | [5] -0.85% | [6] 21.6%

Cc1cccc(C)c1Nc1cc(=O)[nH]c(=O)[nH]1
inactive: [1] -2.6% | [2] -2.75% | [3] 3.4% | [4] -33.2% | [5] -11.6% | [6] -12.2%

CCOC(=O)C1=CC(C)(C(=O)OCC)Nc2c(nc(N)[nH]c2=O)N1 (stereo unspecified)
inactive: [1] -42.5% | [2] -12.9% | [3] -8.35% | [4] 4.35% | [5] -35.3% | [6] -19.9%

CC(CC(O)CCCN(C)C)CC(C)(C)C (stereo unspecified)
inactive: [1] 46.5% | [2] 39.8% | [3] 43.4% | [4] 22.1% | [5] 24.3% | [6] 37.5%

CN1CCC(C(=O)NNc2ccccc2)CC1
inactive: [1] -12.1% | [2] -13.2% | [3] -3.75% | [4] 7.3% | [5] 0.1% | [6] 4.7%
